Consider 39 compounds from PubChem BioAssay (NCI).

Each structure is given as a SMILES string. About 83,000 compounds went through this panel and 20% of them were active in at least one assay; those are over-represented in the sample as a whole.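 Plates (96-well) were seeded with cells, treated with compound at one concentration, and incubated for 48 hours before percent growth was determined.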 A number with no mark means an inactive call. The source made the active and inactive calls. How the source made its calls: active means growth percent below 10; inactive means the rest.

The assay has as its system HL-60(TB) leukemia. Nature of the assay: NCI-60 one-dose screen, 48 h (100 = growth as untreated, 0 = no growth, -100 = all killed). The note with it: 10 µM unless noted.
For the compound `Cc1ccc(-c2nc(C#N)c(S(=O)(=O)N(C)C)o2)cc1`, the growth was 0.829% (active). As to `O=C(/C=C/c1ccco1)c1ccc(Nc2ccnc3cc(Cl)ccc23)cc1`, the growth was 6.28% (active). The value for `CCOC(=O)c1sc(NC(=O)COc2cccc(/C=C3\CCc4cc(OC)ccc4C3=O)c2)nc1C` was -52.9% (active). The result for `CCCCC(CCc1ccc([N+](=O)[O-])cc1)(C(C)=O)C(=O)OCC` (centres undefined) reads 93%; that for `Clc1cc(Cl)cc(N2N=C(c3cccc(Nc4ccncc4)c3)CC2c2ccc(Br)cc2)c1` (centres undefined), 17.3%; that for `CCCc1n(Cc2ccc3ccccc3n2)cc[n+]1Cc1ccc2ccccc2c1`, -53.7% (active). The value for `O=C(CSc1oc(-c2ccccc2)nc1S(=O)(=O)c1ccccc1)Nc1ccc(F)cc1` was 63.5%; that for `CC(C)c1ccc(-n2c(=S)[nH]c3sc4cc(O)ccc4c3c2=O)cc1` was 99.4%. Take `COc1ccc(/C=C/C(c2cc(OC)c(OC)c(OC)c2)n2cncn2)cc1O` (centres undefined): the growth is -36.3% (active).

In the case of `CCCCCCCCCCCCCCCCCC(=O)NCCNC(=O)CCCCCCCCCCCCCCCCC`, the growth is 67.8%. The result for `O=[N+]([O-])c1cccc(-c2ncc(-c3ccc(Cl)cc3Cl)[nH]2)c1` reads 70.1%. The value for `Cc1ccc(N(CC(=O)Nc2ccc(S(=O)(=O)NC3CCN(C)CC3)cc2)S(=O)(=O)c2ccc(Cl)cc2)cc1` was 75.7%. The value for `CCOC(=O)c1c(C)nc2c(c1N)/C(=C/c1ccc(OC)cc1)C(=O)N2Cc1ccc(F)cc1` was 4.72% (active); that for `CNC(=O)c1cc(Oc2ccc(NC(=O)Nc3cc(C(C)(C)C)nn3-c3ccc4ncccc4c3)c(F)c2)ccn1` was -43.2% (active).

`C=C1C(=O)O[C@H]2[C@H]1CC/C(COC(=O)c1cccc3ccccc13)=C\CC[C@@]1(C)O[C@@H]21`: the growth was -47.2% (active).

For the compound `CCCn1ccnc1C(O)c1ccc(OCc2ccccc2)c(OC)c1` (centres undefined), the growth is 96.7%. The value for `CC(=O)c1ccc2c(c1)C1C=CCC1[C@H](c1cc3c(cc1Br)OCO3)N2` (some centres undefined) was -45.3% (active); that for `CC(=O)Nc1ccc(-c2ccc3c(c2)NC(=O)/C3=C\c2ccc[nH]2)cc1` was 95.5%; that for `CC(C)(C)CC(C)(C)n1nnnc1C(NC12CC3CC(CC(C3)C1)C2)c1ccccc1` (centres undefined) was 99.3%. The value for `CCOC(=O)Nc1ccc2nc(Sc3ccc(Cl)cc3)sc2c1` was 10.1%; that for `COc1ccc2c(c1)c(-c1nonc1-c1cn(C)c3ccc(OC)cc13)cn2C` was -1.01% (active).

Turning to `O=C1/C(=C\c2coc3ccccc3c2=O)c2ccccc2N1c1c(Cl)cccc1Cl`, the growth was 33.8%. The value for `CC(C)CCSc1nc(-c2ccc(F)cc2)c(C#N)c(N2CCN(C)CC2)n1` was 73.8%; that for `CCCCCCCCN(CCO)CCCCCCCC` was 100%; that for `N#Cc1ccccc1-c1ccc(Cn2c(-c3cscn3)nc3c(Cl)cccc32)cc1` was 85.8%.

For the compound `COc1ccc(N2CCC(=S)NC2=S)cc1`, the growth was 99%. The result for `CN1CCN(CC#CCOC(=O)CNC(=O)[C@]23CCC(C)(C)C[C@H]2C2=CC[C@@H]4[C@@]5(C)CC[C@H](O)C(C)(C)[C@@H]5CC[C@@]4(C)[C@]2(C)CC3)CC1` reads 49.7%; that for `Cc1ccc(N=c2nc3sc4c(C)ccc(C)c4n3c(N)c2C#N)cc1`, 108%. `Nc1c(C(=O)Nc2ccncc2)sc2nc3c(cc12)CCCCCCCC3`: the growth is -54.9% (active). The result for `CCc1cc(Cc2cc(CC)cc(C(C)(C)C)c2O)c(O)c(C(C)(C)C)c1` reads 58.1%; that for `Cc1ccc(Nc2nc(NCCO)c3ccccc3n2)cc1C`, -10.3% (active). The value for `O=C(/C=C/C=C/c1c(C2CC2)nc2ccccc2c1-c1ccc(F)cc1)c1cccs1` was -17.5% (active). The value for `NS(=O)(=O)Oc1ccc(-c2ccc3sccc3c2)cc1` was 99.7%; that for `CC(C)(C)OC(=O)CC1(O)CCCCC1` was 106%; that for `CCOC(=O)c1ccc(NC(=O)NC2=NCCS2)cc1` was 13.5%. Regarding `C#C[C@@]1(O)[C@@H](CO)O[C@@H](n2cc(Cl)c3c(N)ncnc32)[C@@H]1O`, the growth was -56.8% (active). The result for `Cc1cccc(C[C@H](NC(=O)Nc2ccc(Cl)cc2F)C(=O)N[C@@H]2C(=O)N3C[C@H](OC(=O)CCN(C)C)C[C@H]3C(=O)N3CCCC[C@H]3C(=O)N[C@@H](C)C(=O)N3C[C@H](C)C[C@H]3C(=O)O[C@H]2C)c1` reads 16.3%; that for `O=C(Nc1cccc2c1C(=O)c1cccc(Nc3cccc4c3C(=O)c3cccc(NC(=O)c5ccccc5)c3C4=O)c1C2=O)c1ccccc1`, 118%; that for `CCCCCCCCCCCCCCCC1=NCCN1`, -15.6% (active).
